Measured values published in PubChem BioAssay AID504848 (National Center for Advancing Translational Sciences (NCATS), 2011).
Values joined by “and” are separate entries in the source; they are usually repeats but may differ in a detail not shown here. Equal values may be shown once. In all, about 2,300 compounds went through this assay and about 1,400 (61%) were called active. Inconclusive results (about 29%) are left out. The call rests on the fitted dose curve; in most records, active means well fitted inhibition curve with a large enough effect; inconclusive means small, poorly fitted or top-dose-only effect, or effect the other way; inactive means no such curve, though single readings can be large or run the other way. The set was probably picked from earlier hits. The list shows a part of the results.

Test: Confirmation screen for delayed death inhibitors of the malarial parasite plastid, 96 hour incubation; further: nearly all actives have a fitted effect of over 60% in size
Conditions: P. falciparum luciferase growth in erythrocytes; series mostly up to 28.7 µM
Outline: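 Two-generation (96 h, 37 C) exposure of P. falciparum carrying an integrated firefly luciferase reporter in erythrocytes, 0.1% parasitemia and 2% hematocrit final, Albumax-supplemented RPMI. Luminescence decrease measures growth inhibition.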
Potency means the concentration at half of the fitted maximal effect.

| Compound | Potency |
| --- | --- |
| O=Nc1c(-c2c(O)[nH]c3cc(Br)ccc23)[nH]c2ccccc12 | 3.16 µM (active) |
| Cc1ccc(C(=O)OCc2nnc(-c3ccc(Br)cc3)o2)cc1 | inactive |
| COc1ccc(CCNS(=O)(=O)c2ccc(Br)s2)cc1 | inactive |
| CCS(=O)(=O)N1Cc2ccccc2CC1C(=O)Nc1cccc(OC)c1 (stereo not given) | inactive |
| COc1cc(CNC2CCCCCCC2)ccc1OCC(N)=O | 12.6 µM (active) |
| O=C(N/N=C/c1ccccn1)c1cc([N+](=O)[O-])cc([N+](=O)[O-])c1 | 3.16 µM (active) |
| CCOC(=O)c1c(NC(=S)N2CCCCC2)sc2c1CCN(C(=O)OCC)C2 | 3.98 µM (active) |
| COc1ccc(/C=C2\CN(Cc3ccccc3)C/C(=C\c3ccc(OC)c(O)c3)C2=O)cc1O | 0.708 µM (active) |
| O=C(CSc1nc2nn(-c3ccccc3)c(=O)c-2c2n1CCCCC2)c1ccc(O)c(O)c1 | 11.2 µM (active) |
| COc1cccc(C(=O)NNc2c3ccccc3nc3ccccc23)c1 | 15.8 µM (active) |
| Cc1cc(C)c(OCC(O)CNC(C)(C)C)c(C)c1 (stereo not given) | 7.08 µM (active) |
| COc1cc(NC(=O)C2CCN(S(=O)(=O)c3ccc(N4CCCC4=O)cc3)CC2)cc(OC)c1 | 5.01 µM (active) |
| O=C(Nc1ccc2c(c1)CCCN2C(=O)c1ccco1)c1cc([N+](=O)[O-])ccc1Cl | 14.1 µM (active) |
| Nc1cccc2c1C(=O)N(C(=O)/C=C/c1ccc(F)cc1)C2=O | inactive |
| CCCCN(CCCC)CCC(O)c1cc2c(Cl)cc(Cl)cc2c2cc(C(F)(F)F)ccc12 (stereo not given) | 39.8 nM (active) and 20 nM (active) |
| CCC(=O)c1ccc(OCC(=O)NCC2(N3CCCCC3)CCCCC2)cc1 | 14.1 µM (active) |
| CC(C)(C)n1nnnc1C(c1ccc2ncccc2c1)N1CCSCC1 (stereo not given) | 11.2 µM (active) |
| Cc1cccc(NCc2cccc3ccccc23)n1 | 14.1 µM (active) |
| CC(=O)/C(C#N)=C1\NC(=O)C(Cc2ccc(C)c(C)c2)S1 (stereo not given) | 11.2 µM (active) |
| CC(=O)c1ccc(N/N=C(/C(N)=O)C2=NC(C)(C)Cc3ccccc32)cc1 | 6.31 µM (active) |
| O=C(c1cc(COc2ccc(F)cc2Cl)on1)N1CCN(C2CCCCC2)C(=O)C1 | 11.2 µM (active) |
| CCOC(=O)CC(Nc1nc(N2CCOCC2)nc(N2CCOCC2)n1)c1ccccc1Cl (stereo not given) | 3.98 µM (active) |
| O=C1CSC(c2cccnc2)N1CCc1ccccn1 (stereo not given) | inactive |
| CCCNC(=O)c1nnsc1S(=O)(=O)c1ccc(Cl)cc1 | inactive |
| Fc1ccc2cnc(-c3ccccc3)c(-c3ccc(C(F)(F)F)cc3)c2c1 | 14.1 µM (active) |
